# Source: PubChem BioAssay (Broad Institute)
# Sampled rows, rich in hits. Any-hit rate of the full collection: about 2.3%.
# Rtt109 Vps75: inhibitors of C. albicans Rtt109/Vps75 HAT, primary screen, biochemical, ThioGlo CoA-SH fluorescence, plate reader | Histone acetyltransferase RTT109 (Candida albicans (strain SC5314 / ATCC MYA-2876)), … | purified Rtt109/Vps75, 4 h | inhibition, % at 34.9 µM | actives 0.16% (n = 330,000) | AID 540336, 2011;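 active = inhibition of at least 50% in every replicate; inconclusive = best replicate reaches 50% inhibition but some replicates fall short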
# PDI turbidity: inhibitors of human PDI, primary screen, biochemical, turbidity, single point, plate reader. Protein disulfide-isomerase (Homo sapiens), P07237. PDI insulin aggregation turbidity, A650, 90 min. inhibition, % at 10 µM. actives 0.052% (n = 350,000). AID 588391, 2011;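 active = mean inhibition across replicates of 30% or more, whatever share of single replicates reach that level; inconclusive = mean inhibition below 30% while every single replicate reaches 30%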
# ERp5 inh: inhibitors of ERp5-driven insulin aggregation, primary screen, biochemical, turbidity, absorbance 650 nm, single point | Protein disulfide-isomerase A6 (Homo sapiens), Q15084 | 90 min | inhibition, % at 9.99 µM | actives 0.05% (n = 350,000) | AID 651711, 2012;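 active = mean replicate inhibition above about 25%, with every replicate also reaching it, limit read from the data, passing the limit was not always enough; inconclusive = only one of those two criteria met; inactive = neither criterion met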
# DENV2 CPE rescue: inhibitors of DENV2 cytopathic effect, primary screen, cell-based, plate reader, single concentration; DENV2-infected cells, cytopathic effect rescue; CPE inhibition, % at 9.99 µM; actives 1.7% (n = 350,000); AID 651640, 2012; in the data active = CPE inhibition above about 20%, passing the limit was not always enough; inconclusive = no clear call, values can overlap the other calls; tested in BHK-21 cells;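 note: 0% = median of neutral control wells and 100% = median of positive control wells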
# SIRT5 block: SIRT5 desuccinylase inhibitors, primary screen, biochemical, fluorescence imaging, single point, set 5 | NAD-dependent protein deacylase sirtuin-5, mitochondrial (Homo sapiens), Q9NXA8 | Purified SirT5, succinyl-peptide AMC, trypsin-coupled fluorescence | actives 1.1% (n = 330,000) | inhibition, % at 15 µM | AID 652115, 2013; in the data active = inhibition above about 15%; inconclusive = no clear call, values can overlap the other calls
# Target sequence (Q9NXA8 whole entry, looked up): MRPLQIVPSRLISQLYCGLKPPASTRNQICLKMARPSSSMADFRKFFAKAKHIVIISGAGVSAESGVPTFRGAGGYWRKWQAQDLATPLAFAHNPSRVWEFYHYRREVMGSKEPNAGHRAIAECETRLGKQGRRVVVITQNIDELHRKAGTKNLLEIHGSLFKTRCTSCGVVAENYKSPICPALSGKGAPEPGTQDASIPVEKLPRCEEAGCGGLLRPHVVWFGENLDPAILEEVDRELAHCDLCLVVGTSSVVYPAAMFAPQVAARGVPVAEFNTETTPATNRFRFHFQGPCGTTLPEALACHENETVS
# An asterisk follows results filed as active; ? = inconclusive; / = not tested or not shown; ! = a repeat was not active.
SMILES,Rtt109 Vps75,PDI turbidity,ERp5 inh,DENV2 CPE rescue,SIRT5 block
CN1C(=O)c2cc(NC(=O)C3CCOCC3)ccc2OC[C@@H]2O[C@@H](CC(=O)NC3CCCC3)CC[C@H]21,/,/,-5,-2,-3
O=C(CCn1c2c(c3ccccc31)CCCC2)NNC(=O)c1ccc(Cl)c([N+](=O)[O-])c1,6,0,5,/,27*
CCOC(=O)N/N=C/c1cc(C)n(-c2cccc3ccccc23)c1C,12,-5,-4,37*,-2
O=C(C[C@@H]1C=C[C@H](NC(=O)C2CCC2)[C@@H](CO)O1)Nc1nccs1,/,/,2,1,-1
CO[C@H]1CN(C)C(=O)c2cc(NC(C)=O)ccc2OC[C@H](C)N(Cc2cncnc2)C[C@@H]1C,/,/,-2,3,-1
CCC(=O)N[C@@H]1CC[C@H](CCNS(=O)(=O)c2ccc(Cl)cc2)O[C@@H]1CO,/,/,2,-2,-1
C[C@@H]1CN([C@H](C)CO)S(=O)(=O)c2ccc(C#C[C@@H](C)O)cc2O[C@H]1CN(C)Cc1ccc(-c2ccccc2)cc1,/,/,1,0,30*
COC1CCN(Cc2c(C(=O)N3C[C@@H](C)O[C@@H](C)C3)nc3ccc(Cl)cn23)CC1,14,5,-2,-1,4
C[C@H](CO)N1C[C@H](C)[C@H](CN(C)Cc2ccc(C(F)(F)F)cc2)Oc2ccc(N(C)C)cc2C1=O,/,/,1,40*,/
CCOc1ccc(S(=O)(=O)NCCC(=O)Nc2cccc(C(=O)OC)c2)cc1,54*,-4,-2,-7,-4
O=C1COCCOCCOCCOCC(=O)NCCN1,1,2,-38,26*,-3
C[C@H](CO)N1C[C@H](C)[C@H](CN(C)Cc2cncnc2)Oc2cc(C#CC3CCCC3)ccc2S1(=O)=O,/,/,-1,-2,17*
O=C(N1CCOCC1)[C@]1(CCS(=O)(=O)c2ccccc2)N=C(c2ccc(OCCCO)cc2)O[C@@H]1c1ccccc1,/,/,1,23*,-3
Cc1ccc(S(=O)(=O)N2CCC3CC2c2cc(Cl)ccc23)cc1 (configuration not stated),-4,-3,-4,6,-2
O=C(NC(c1ccc(Cl)cc1)c1cnccn1)C1CCN(Cc2ccc(Oc3ccccc3)cc2)CC1 (configuration not stated),/,5,1,84*,0
CC(C(=O)Nc1ccc(S(=O)(=O)N2CCOCC2)cc1)N1CCN(c2ccccn2)CC1 (configuration not stated),-9,-6,1,3,29*
C[C@@H]1CCCCO[C@@H](CN(C)S(=O)(=O)c2cccs2)[C@H](C)CN([C@H](C)CO)C(=O)c2cc(NS(=O)(=O)c3ccccc3)ccc2O1,/,/,-3,?,5
C[C@@H]1CN([C@@H](C)CO)C(=O)c2cc(NC(=O)Nc3ccccc3)ccc2O[C@H]1CN(C)Cc1ccc(C(F)(F)F)cc1,/,/,1,21*,3
COC(=O)C1=C(C)N(Cc2ccccc2C(F)(F)F)C(=NCc2ccc(OC)cc2)NC1c1ccccc1 (configuration not stated),/,/,8,42*,-1
C[C@H](CO)N1C[C@H](C)[C@@H](CN(C)C(=O)Nc2ccc3c(c2)OCO3)Oc2c(NS(=O)(=O)c3ccccc3)cccc2C1=O,6,-2,-2,28*!,1
COc1ccc2c3c(n(C)c2c1)[C@H](CO)N(S(C)(=O)=O)CC31CCN(C(=O)C2CC2)CC1,/,/,5,31*,-3
C/C=C/c1ccc(C2[C@H]3CNC[C@@H]2N3S(=O)(=O)c2ccccc2OC)cc1 (some centres not stated),/,/,-1,0,-1
CN(C)C(=O)C[C@@H]1C=C[C@H](NS(=O)(=O)c2ccccc2)[C@@H](CO)O1,/,/,-2,-4,-4
C[C@H]1CN([C@@H](C)CO)C(=O)Cc2cc(NC(=O)Nc3ccccc3)ccc2O[C@H]1CN(C)C(=O)Nc1ccc2c(c1)OCO2,/,/,-6,/,6
Cc1noc(C)c1NC(=O)N[C@H]1CC[C@@H](CC(=O)N2CCCCC2)O[C@@H]1CO,/,/,-4,-8,0
